Rango dissoc inh: prevents RanGTP from dissociating the Rango-importin beta complex. Biochemical FRET Rango-importin beta, RanGTP-induced dissociation. Potency, µM (doses to about 46.1 µM). 0.071% of 340,000 active; also: nearly all actives have a fitted effect of over 45% in size
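Rango (0.1 uM)–importin beta (0.25 uM) complex; RanGTP-RCC1 trigger; 45 min RT; CFP/YFP FRET read.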
KCNH2 WT inh: KCNH2 (human, wildtype) channel inhibition; activity change, % at 1.84 µM; 0.37% of 340,000 active; Q12809; U2OS, BacMam KCNH2, thallium flux FluxOr; hits give low values; AID 720551;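 active = maximum activity change below -70%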
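U2OS cells were transduced with wild-type KCNH2 virus (2.03 x 10^8 / mL) for 4 h at room temperature, then cultured overnight at 37 C. Thallium flux was read with FluxOr dye. Rate constants were normalized to DMSO controls.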
KCNH2 3.1 block: blocks the human KCNH2 3.1 channel isoform; activity change, % (tested at about 1.8 µM); U2OS KCNH2 3.1, thallium flux FluxOr; hits give low values; 0.95% of 340,000 active;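 active = maximum activity change below -70%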;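 also: thallium influx rate constant from kinetic fluorescence after stimulation buffer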
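Thallium flux read-out: FluxOr dye with Red40 quencher in HBSS/HEPES, 45 min at RT. Rate constants from kinetic reads were normalized to positive and negative DMSO controls. Cells: U2OS virally expressing the 3.1 isoform.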
Rango-impB inh: inhibitors of Rango-importin beta complex formation | Q14974 | 0.031% of 340,000 active | AID 540263 | Rango CFP/YFP FRET sensor + importin beta, 45 min | Potency, µM (series often up to 92.2 µM); also: nearly all actives have a fitted effect of over 15% in size
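FRET biosensor (snurportin 1 IBB flanked by EYFP and cerulean), 50 nM, with compound 5 min, then 0.125 microM importin beta in PBS, 1 mM DTT, 0.02% Tween-20, 0.1% BSA. CFP/YFP ratio read after 45 min at room temperature; pre-read flags interference.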
Hits are given with their value. An excerpt weighted towards active compounds, which were near 1.3% of everything screened. Unless noted, calls follow the shape of the full dose curve.

`COc1ccc(/C=N/NC(=O)c2ccn[nH]2)cc1CN1CCOCC1` gave Rango dissoc inh inactive, KCNH2 WT inh inactive, KCNH2 3.1 block inactive and Rango-impB inh inactive.
Screening COc1ccc(S(=O)(=O)N2CCCC(C(=O)NCc3cccnc3)C2)cc1OC (centres undefined) returned Rango dissoc inh inactive, KCNH2 WT inh inactive, KCNH2 3.1 block inactive and Rango-impB inh inactive.
`CCN(Cc1ccc(OC)c(COC)c1)CC1CCCN(CCc2cccc(OC)c2)C1` (centres undefined) gave Rango dissoc inh inactive, KCNH2 WT inh inactive, KCNH2 3.1 block inactive and Rango-impB inh inactive.
For Clc1ccc(C2[C@H]3CN(CC4CCCCC4)[C@H](c4ccccc4)C34CC2(c2ccccc2)C4)cn1 (some centres undefined) the results were Rango dissoc inh inactive, KCNH2 WT inh inactive, KCNH2 3.1 block -209.6 and Rango-impB inh inactive.
For Cc1ccc(S(=O)(=O)N2C[C@H]3[C@H]4C(=O)N(c5ccccc5)C(=O)[C@H]4C[C@H](OC(=O)NC4CCCC4)[C@@]3(O)C2)cc1 the results were KCNH2 WT inh inactive and KCNH2 3.1 block inactive.
For NC(=O)CC(NC(=O)c1ccc(Br)cc1)c1ccc(N2CCN(c3ccccc3)CC2)c([N+](=O)[O-])c1 (centres undefined) the results were Rango dissoc inh inactive, KCNH2 WT inh inactive, KCNH2 3.1 block inactive and Rango-impB inh inactive.
Screening COc1ccc2cc(CN(CCc3ccccc3)Cc3nnnn3Cc3ccco3)c(=O)[nH]c2c1 returned Rango dissoc inh 14.6µM, KCNH2 WT inh inactive, KCNH2 3.1 block inactive and Rango-impB inh inconclusive.
For O=C(Nc1ccccc1)c1ccc(NCCN2C(=O)CCC2=O)c([N+](=O)[O-])c1 the results were Rango dissoc inh inactive, KCNH2 WT inh inactive, KCNH2 3.1 block inactive and Rango-impB inh inactive.
Screening COc1ccc(CCNC(=O)CSc2nc(O)cc(=O)[nH]2)cc1OC returned Rango dissoc inh inactive, KCNH2 WT inh inactive, KCNH2 3.1 block -80 and Rango-impB inh inactive.
`CSc1cccc(NC(=S)N(Cc2ccc(C)cc2)Cc2cccnc2)c1` gave Rango dissoc inh inactive, KCNH2 WT inh inactive, KCNH2 3.1 block -88.8 and Rango-impB inh inactive.
Screening OC(Cc1nc2ccccc2[nH]1)c1ccccc1Cl (centres undefined) returned Rango dissoc inh inactive, KCNH2 WT inh inactive, KCNH2 3.1 block -74 and Rango-impB inh inactive.
O=C(NCC(=O)N1CC=C(c2ccccc2)CC1)c1ccc(F)cc1 was read as Rango dissoc inh inactive, KCNH2 WT inh inactive, KCNH2 3.1 block inactive and Rango-impB inh inactive.
For O=C(CN1C(=O)c2ccccc2C1=O)NC1CCS(=O)(=O)C1 (centres undefined) the results were KCNH2 WT inh inactive and KCNH2 3.1 block -85.
O=C(COC(=O)C1CC2CCCC(C1)C2=O)Nc1nc(-c2ccc(F)c(F)c2)cs1 (centres undefined) was read as Rango dissoc inh inactive, KCNH2 WT inh inactive, KCNH2 3.1 block -94 and Rango-impB inh inactive.
For CC(C(=O)Nc1ccc(S(=O)(=O)N2CCCC2)cc1)N1CCc2ccccc2C1 (centres undefined) the results were Rango dissoc inh inactive, KCNH2 WT inh inactive, KCNH2 3.1 block -186.9 and Rango-impB inh inactive.
COc1ccc(C(CCNCc2ccc(N(C)C)cc2)c2ccccc2OC)cc1 (centres undefined) was read as Rango dissoc inh inactive, KCNH2 WT inh -99, KCNH2 3.1 block inactive and Rango-impB inh inactive.
`COc1ccc(C(C)(C)C)cc1NC(=O)COC(=O)C1=NNC(=O)CC1` gave Rango dissoc inh inactive, KCNH2 WT inh inactive, KCNH2 3.1 block inactive and Rango-impB inh inactive.
Screening O=C(O)c1cccc(COc2ccc3c(c2)CCC3)c1 returned Rango dissoc inh inactive, KCNH2 WT inh inactive, KCNH2 3.1 block -112.0 and Rango-impB inh inactive.
Screening COc1ccc(C(=O)N/C(=C\c2ccco2)C(=O)NCCCn2ccnc2)cc1 returned Rango dissoc inh inactive, KCNH2 WT inh inactive, KCNH2 3.1 block inactive and Rango-impB inh inactive.
For NC(=O)c1ccc(NC(=O)CNC(=O)c2sc3ccccc3c2Cl)cc1 the results were Rango dissoc inh inactive, KCNH2 WT inh inactive, KCNH2 3.1 block inactive and Rango-impB inh inactive.
Screening CCc1ccc(N(CC(=O)N2CCOCC2)S(C)(=O)=O)cc1 returned Rango dissoc inh inactive, KCNH2 WT inh inactive, KCNH2 3.1 block inactive and Rango-impB inh inactive.
O=C(NCCCn1ccnc1)/C(=C\c1ccc(Br)cc1)NC(=O)c1ccccc1F was read as Rango dissoc inh inactive, KCNH2 WT inh -129, KCNH2 3.1 block -111 and Rango-impB inh inactive.
OCCC1CN(Cc2cccn2-c2nccs2)CCN1Cc1ccccc1 (centres undefined) was read as Rango dissoc inh inactive, KCNH2 WT inh inactive, KCNH2 3.1 block inactive and Rango-impB inh inactive.
Cc1cccc(-c2nnc(C(C)Nc3cccc(C(=O)NC4CC4)c3)o2)c1 (centres undefined) was read as KCNH2 WT inh inactive and KCNH2 3.1 block -72.8.
